High-throughput results from PubChem BioAssay.
Most compounds without a hit are left out; they make up all but 21% or so of the library.
Sm TGR inh: S. mansoni TGR enzyme inhibition | Potency, µM (highest dose often 114 µM), for the others: at the highest dose activity change, negative = inhibition, most hits filed as inhibitors | purified TGR, DTNB reduction, TNB absorbance 405 nm | Q962Y6 | 360,000 compounds, 3% hits | AID 485364; note: potency is the fitted concentration of half-maximal effect; % is set by controls: 0 for no effect and ±100 for the full control effect; nearly all actives have a fitted effect of over 60% in size
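First, TGR (20 nM dispensed) and NADPH were mixed with compound. Second, a 15 min room-temperature incubation followed. Third, further NADPH and then DTNB were added to start the reaction. Finally, TNB absorbance was monitored kinetically.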
Shiga inhibitor: Shiga toxin inhibition; 290,000 compounds, 9.2% hits; AID 2315; inhibition, % at 38.7 µM; Vero cells, Shiga toxin protein synthesis inhibition reporter; in the data active = inhibition mostly above about 28%, no sharp cut-off; inactive = mostly below about 43%; note: 0% is about no effect
Pf growth 48h: P. falciparum growth inhibition at 48 hours (one generation). AID 504832. 310,000 compounds, 5.9% hits. Potency, µM (doses to about 28.7 µM), for inactives: top-dose activity change, negative = inhibition, hits mostly inhibitors. P. falciparum luciferase growth in erythrocytes, 48 h; note: potency is the fitted concentration of half-maximal effect; % is set by controls: 0 for no effect and ±100 for the full control effect
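A one-generation exposure of luciferase-tagged malaria parasites in RPMI 1640/Albumax erythrocyte culture, 37 C and 5% CO2. Inhibition is inferred from decreased luminescence after adding detection reagent.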
NS1 inh: inhibitors of influenza NS1 protein function. Potency, µM (series often up to 46.1 µM), inactives show at the top dose activity, positive = more growth. 270,000 compounds, 0.4% hits. AID 2326; calls by dose curve; note: potency is the fitted concentration of half-maximal effect; actives are rising curves; nearly all actives have a fitted effect of over 50% in size
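Read-out: OD600 growth recovery of NS1-expressing budding yeast. Cells grown overnight at 30C in -URA glucose medium, washed, resuspended and diluted 1:100 in 2% galactose assay medium, pH 6.0. Same strain lacking NS1 served as positive control.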
CHX counter: counter-screen hit for Shiga toxin inhibitors, cycloheximide | cell reporter, cycloheximide protein synthesis inhibition counterscreen | max response, % | 300,000 compounds, 12% hits | AID 2314; in the data active = max response mostly above about 13%, no sharp cut-off; inactive = mostly below about 14%; note: read at 38.3 µM for the half of the compounds with a filed dose; 0% is about no effect
Pf growth 96h: P. falciparum growth inhibition at 96 hours; P. falciparum luciferase reporter growth, 96 h; Potency, µM (highest dose often 28.7 µM), for the others: at the top dose activity change, negative = inhibition, actives largely listed as inhibitors; 320,000 compounds, 6.9% hits; AID 504834; note: potency is the fitted concentration of half-maximal effect; % is set by controls: 0 for no effect and ±100 for the full control effect
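Plates of compound plus infected erythrocytes (2% hematocrit, 0.05% parasitemia final) incubate 96 hours, 37 C, 5% CO2. Detection reagent added; reduced luminescence from the parasites' luciferase reporter flags inhibition.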
* hit, by the source's call; [ ] = remark or other dose. Unless noted, calls come from the whole dose curve; as a rule, active = well fitted curve in the direction sought with a large enough effect; inconclusive = small, poorly fitted or top-dose-only effect, or another doubt; inactive = no such curve, though single readings can be large; an effect the other way counts as inactive or inconclusive.

How did FC(F)(F)c1ccc(CN2CCCCCC2)cc1 do in these assays?
Sm TGR inh: 0%; Shiga inhibitor: -8; NS1 inh: -3%; CHX counter: 5; Pf growth 96h: -36%

What do the screens show for `CCCOc1ccc(C(=O)NCC(c2ccco2)N(C)C)cc1` (configuration not stated)?
Sm TGR inh: inconclusive; Shiga inhibitor: 21; Pf growth 48h: 3%; NS1 inh: -5%; CHX counter: 16*; Pf growth 96h: inconclusive

How did CCOCC(=O)Nc1nnc(C2CCCCC2)s1 do in these assays?
Sm TGR inh: -9%; Shiga inhibitor: 46*; Pf growth 48h: 100%; NS1 inh: -42%; CHX counter: 36*; Pf growth 96h: -1%

Results for COc1cc([N+](=O)[O-])c2ncsc2c1 ?
Sm TGR inh: 1%; Shiga inhibitor: 6; Pf growth 48h: 14%; NS1 inh: -6%; CHX counter: -2; Pf growth 96h: 19%

Results for Fc1ccc(-c2nc3n(n2)Cc2ccccc2-3)cc1 ?
Sm TGR inh: 0%; Shiga inhibitor: 66*; Pf growth 48h: 42%; NS1 inh: -10%; CHX counter: 42*

What do the screens show for `CSc1nc(SCC(=O)NCc2ccco2)c2c3c(sc2n1)COC(C)(C)C3`?
Sm TGR inh: -18%; Shiga inhibitor: 28; Pf growth 48h: inconclusive; NS1 inh: 3%; CHX counter: 7; Pf growth 96h: -1%

Results for CCCCn1nnc(NC(=O)c2ccco2)n1 ?
Sm TGR inh: -4%; Shiga inhibitor: 13*; Pf growth 48h: 32%; NS1 inh: -2%; CHX counter: 26*; Pf growth 96h: inconclusive

What do the screens show for `CC(=O)c1cccc(NC(=O)c2ccc(CN3CCc4ccccc4C3)cc2)c1`?
Sm TGR inh: -21%; Shiga inhibitor: 29; Pf growth 48h: 15µM*; NS1 inh: 2%; CHX counter: 13*; Pf growth 96h: inconclusive

What do the screens show for `COc1ccccc1NC(=O)CSc1nc2ccccc2c(=O)n1CCNC(C)=O`?
Sm TGR inh: 9%; Shiga inhibitor: -25; Pf growth 48h: inconclusive; NS1 inh: -20%; CHX counter: -4; Pf growth 96h: 8.3µM*

Results for Cc1cccc(C(=O)N/N=C2\CS(=O)(=O)N(C)c3ccsc32)c1 ?
Sm TGR inh: -12%; Shiga inhibitor: -6; Pf growth 48h: inconclusive; NS1 inh: -3%; CHX counter: 2; Pf growth 96h: inconclusive

How did CSCC[C@H](NC(=O)OCc1ccccc1)C(=O)O do in these assays?
Sm TGR inh: -10%; Shiga inhibitor: -15; Pf growth 48h: 13%; NS1 inh: 4%; CHX counter: 7

How did CC(=O)c1ccc(NC(=O)/C=C/c2ccc(C)o2)cc1 do in these assays?
Sm TGR inh: 11µM*

How did CCOc1nc(C)ccc1-c1noc(CC)n1 do in these assays?
Sm TGR inh: -5%; Shiga inhibitor: -2; Pf growth 48h: 27%; NS1 inh: -14%; CHX counter: -3; Pf growth 96h: 34%

Results for CCN1CCN(C(=O)/C=C/c2ccc(C)o2)CC1 ?
Sm TGR inh: inconclusive; Shiga inhibitor: -8; Pf growth 48h: 9%; NS1 inh: -6%; CHX counter: 7; Pf growth 96h: -6%

How did O=C(COC(=O)c1c[nH]c2ccccc12)Nc1cccc(F)c1 do in these assays?
Sm TGR inh: -23%; Pf growth 48h: -8%; Pf growth 96h: 36%

What do the screens show for `O=C(COC(=O)c1ccco1)Nc1nnc(-c2ccccc2)o1`?
Sm TGR inh: -2%; Pf growth 48h: inconclusive; Pf growth 96h: inconclusive

Results for CCN(CC)S(=O)(=O)c1ccc2c(c1)N(CC(=O)N1CCCC1)C(=O)CO2 ?
Sm TGR inh: -3%; Shiga inhibitor: -3; Pf growth 48h: -8%; NS1 inh: -1%; CHX counter: -3; Pf growth 96h: 0%

Results for COc1cc(OC)cc(C(=O)Nc2nc(-c3nnn(-c4ccc(F)c(Cl)c4)c3C)ns2)c1 ?
Sm TGR inh: 1%

Results for COc1ccc(CCNCc2ccc(OCc3ccc(Cl)nc3)c(OC)c2)cc1OC ?
Sm TGR inh: -4%; Shiga inhibitor: -7; NS1 inh: -3%; CHX counter: -1; Pf growth 96h: 12µM*

Results for COc1ccc(C2CC(c3ccccc3)=NN2S(=O)(=O)c2ccccc2)cc1 (configuration not stated) ?
Sm TGR inh: 1%; Shiga inhibitor: 55*; Pf growth 48h: inconclusive; NS1 inh: -39%; CHX counter: 34*; Pf growth 96h: inconclusive

How did Fc1ccc(-c2csc(-c3nc(-c4ccc(Br)s4)cs3)n2)cc1 do in these assays?
Sm TGR inh: 3%

Results for O=C1CCC(=O)N1OCCOc1ccc2c(c1)CCC2 ?
Sm TGR inh: -7%; Shiga inhibitor: 47*; Pf growth 48h: 2%; NS1 inh: -1%; CHX counter: 24*; Pf growth 96h: 1%

How did O=C(C1COc2ccccc2O1)N1CCCC1 (configuration not stated) do in these assays?
Sm TGR inh: 1%; Shiga inhibitor: 20; NS1 inh: 7%; CHX counter: 15; Pf growth 96h: inconclusive

Results for CCO[C@H]1OC(C(=O)N2CCN(Cc3ccccc3)CC2)=C[C@@H](C)[C@@H]1CCCO ?
Sm TGR inh: -35%; Shiga inhibitor: -7; Pf growth 48h: 4%; NS1 inh: -3%; CHX counter: -1; Pf growth 96h: 0%

How did Cc1cc(C)n(CCN(C)C(=O)CCc2nnc(CCC3CCCCC3)o2)n1 do in these assays?
Sm TGR inh: -16%; Shiga inhibitor: 91*; Pf growth 48h: -14%; NS1 inh: 1%; CHX counter: 38*; Pf growth 96h: 22%

Results for Cc1ccc2[nH]c(C(=O)N/N=C/c3ccc([N+](=O)[O-])cc3)c(C)c2c1 ?
Sm TGR inh: -9%; Shiga inhibitor: 16; Pf growth 48h: 13%; NS1 inh: -1%; CHX counter: -2; Pf growth 96h: 14%

What do the screens show for `CCOC(=O)N1CCN(C(=O)C(=O)Nc2ccc3nc4n(c(=O)c3c2)CCCCC4)CC1`?
Sm TGR inh: -31%; Shiga inhibitor: 25; NS1 inh: 9%; CHX counter: -5; Pf growth 96h: -32%

What do the screens show for `COCC(=O)Nc1nnc(C2CCCCC2)s1`?
Sm TGR inh: 3%; Shiga inhibitor: 53*; Pf growth 48h: 72%; NS1 inh: -7%; CHX counter: 20*; Pf growth 96h: -18%
